According to PubChem BioAssay (NCI):
About 79,000 compounds went through this panel and 15% of them were active in at least one assay; those are over-represented in the sample as a whole. A number with no mark means an inactive call. The source made the active and inactive calls. Rule as the data show it: active = growth inhibition above about 70%; inactive = the rest.

What was measured:
[1] = NCI Yeast Anticancer Drug Screen. Data for the rad50 strain (AID 155);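 also: 0% = growth of vehicle-only cultures of the same strain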; conditions: S. cerevisiae rad50 strain growth inhibition; at 50.0 µM; active compounds read high
Method in brief: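 Cells are treated with compound, grown, and their growth is then scored against vehicle-only cultures of the same repair-deficient yeast strain.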

[2] = NCI Yeast Anticancer Drug Screen. Data for the mec2-1 strain (AID 157); conditions: S. cerevisiae mec2-1 strain, at 50.0 µM, active compounds read high
Method in brief: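 Cells of the genetically defined mec2-1 yeast strain are incubated with test compound. Inhibition of growth is calculated against vehicle-treated controls.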

[3] = NCI Yeast Anticancer Drug Screen. Data for the sgs1 mgt1 strain (AID 161);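 also: 0% = growth of cultures given vehicle only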; conditions: S. cerevisiae sgs1 mgt1 strain, at 50.0 µM, active compounds read high
Method in brief: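 Genetically altered yeast, compound exposure, growth inhibition relative to vehicle.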

[4] = NCI Yeast Anticancer Drug Screen. Data for the cln2 rad14 strain (AID 165);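 also: 0% = growth equal to vehicle treated cultures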; conditions: S. cerevisiae cln2 rad14 strain, at 50.0 µM, active compounds read high
Method in brief: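 The screen exposed genetically defined yeast (cln2 rad14) to test compounds and scored growth inhibition relative to vehicle-treated controls.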

[5] = NCI Yeast Anticancer Drug Screen. Data for the bub3 strain (AID 167); conditions: S. cerevisiae bub3 mutant strain, at 50.0 µM, active compounds read high
Method in brief: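 Part of a panel of yeast mutants defective in DNA damage repair or cell cycle regulation. Each strain is grown with compound, and inhibition is calculated relative to solvent-treated cultures.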

[6] = NCI Yeast Anticancer Drug Screen. Data for the mlh1 rad18 strain (AID 175); conditions: S. cerevisiae mlh1 rad18 strain growth inhibition; at 50.0 µM; active compounds read high
Method in brief: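 Compound-treated yeast growth, normalised to vehicle controls. Strain bears defined DNA repair mutations.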

SMILES | growth inhibition [1] | growth inhibition [2] | growth inhibition [3] | growth inhibition [4] | growth inhibition [5] | growth inhibition [6]
O=C(Cc1n[nH]c(=S)nc1CC(=O)c1ccccc1)c1ccccc1 | -2.05% | 0.85% | 5.2% | -17.5% | -27.9% | 7.4%
C[n+]1nnn(/N=C\c2ccccc2)c1N | -3.55% | 11.8% | 10.1% | -0.95% | 8.75% | 11.6%
c1ccc(CNCc2ccccc2)cc1 | -2.65% | 3.8% | -37.8% | -35.1% | 18.6% | 1.05%
CC(=O)c1cc(CC2Cc3cc4c(cc3C2=O)CCC4)cc2c1CCC2 (configuration not stated) | -37.5% | -36.1% | -14.2% | 9% | -6.45% | -4.85%
OCCN(Cc1ccccn1)Cc1ccccn1 | 14% | -3.7% | 36.2% | 11.2% | 8.4% | 9%
Cn1c(=O)c2[nH]c(N(CCO)N=O)nc2n(C)c1=O | -9.25% | -8.2% | -4.25% | -7.35% | 13.3% | -26.4%
COc1cc(/C=C2/C(=O)N(C(=O)c3ccc(Cl)cc3)N=C2C)cc(OC)c1OC | 10% | -5.75% | 2.95% | -48.1% | 24.6% | 39%
O=C(/C=C/c1cccs1)c1ccc(C(=O)/C=C/c2cccs2)cc1 | -32.6% | -46.4% | -18% | 11.2% | -3.5% | -31.9%
Nc1cn(Cc2ccccc2)c2nc(/C=C3/C=CC=CC3=O)c(O)n12 | 2.25% | 1.75% | -6.9% | -5.45% | 0.9% | 8.85%
COC(=O)C1=C(C(=O)OC)C2CCC1O2 | -0.5% | -6% | -0.4% | -11.7% | 8.35% | -17.6%
CC(=O)c1cccc(NC(=O)Oc2ccc(C(=O)OCc3ccccc3)cc2)c1 | 71.2% (active) | 88.9% (active) | 80.7% (active) | 42.8% | 92.2% (active) | 92.9% (active)
CCCCCCC(=O)/C=C/c1cccc(OCc2ccccc2)c1 | 32% | 3.8% | 13.3% | 13.6% | 18.4% | 13.7%
CCC(=O)OCCSCCOC(=O)CC | 5.65% | 5.65% | -6.4% | -10.3% | -4.4% | -15.8%
CCCCCCNCc1cc(CNCCCCCC)c(O)c(CNCCCCCC)c1 | 4.5% | 15.4% | 18.4% | -2.4% | 1.4% | 29.6%
O=C1NNC2(C(=O)N1)c1ccccc1-c1ccccc12 | 8.5% | -19.5% | 28.1% | 24.9% | 1.65% | 15.2%
NNS(=O)(=O)c1ccc(N)cc1 | 5.6% | 1.3% | -5.4% | -35% | 18.8% | 5.15%
CCC(CC)(C(=O)O)C(=O)O | 34.1% | 9.3% | -3.35% | -33.2% | 12.7% | 5.8%
NC(=O)N/N=C/c1ccccc1O | 28.8% | 11.2% | 15% | 5.95% | -1.2% | 6.75%
Cc1c(C(=O)CC2OC(=O)C(Cl)=C2Cl)c2ccccc2n1C(=O)Nc1ccc(Cl)cc1 (configuration not stated) | 15.8% | -6.75% | 11.1% | -32.4% | 5.05% | 5.3%
CCN(CC)c1ccc(/C=C\c2c(C)cnc3ccccc23)cc1 | 8.85% | 10% | 17.9% | -24.4% | 34.6% | -9.45%
CC(=O)Nc1ccc(/C=N/Nc2ccccc2)cc1 | 97.9% (active) | 98.8% (active) | 98.5% (active) | 96.6% (active) | 98.5% (active) | 98.7% (active)

SMILES | growth inhibition [1] | growth inhibition [2] | growth inhibition [3] | growth inhibition [4] | growth inhibition [5] | growth inhibition [6]
O=C(c1ccncc1)c1c(Cc2ccccc2)ccc2ccccc12 | -0.3% | -0.65% | -9.25% | -4% | 5.45% | -1.35%
O=C(Nc1ccc(NC(=O)OCc2ccccc2)c(Cl)c1)OCc1ccccc1 | 20.4% | 11.3% | 6.85% | -26.6% | 6.3% | 3%
CC(=O)Oc1ccc(C2(c3ccc(OC(C)=O)cc3)C(=O)Nc3ccccc32)cc1 | -11.2% | -16.3% | -5.85% | -0.65% | 20.8% | -4.65%
C(/C=C/c1ccccc1)=Nc1ccc2c(c1)Cc1ccccc1-2 | 0.4% | -0.35% | -25.8% | -27.9% | -15.8% | 9.9%
O=C(Nc1nc2ccccc2n1Cc1ccc(Cl)cc1)NC12CC3CC(CC(C3)C1)C2 | 15.8% | -6.45% | 7.2% | -30.6% | 27.5% | -18.6%
CC(=O)[C@H]1C[C@@H](CC(=O)O)C1(C)C | -0.55% | -11.8% | -10.6% | -6% | -3.25% | -3.15%
C(=N\NC1=NCCCCN1)/c1ccc2ccccc2c1 | 14.1% | -1.75% | -32% | -34.6% | -2.35% | 7.6%
N#CC(c1cccs1)C1CCCCC1 (configuration not stated) | 9.4% | -0.5% | 2.05% | -11.8% | 2.65% | -1.3%
C=C1C(=O)OC2C=C(C)C3C(OC(=O)c4ccccc4)CC(C)(O)C3CC12 (configuration not stated) | 1.4% | -41.4% | 3.05% | 16.6% | -2.75% | 0.45%
CCCCCCCCCc1ccc(COCCCC)cc1 | 21.9% | 55.1% | 56.1% | 50.1% | 49.5% | 48.8%
Cc1cc(Br)ccc1N=c1scc(-c2ccc(Cl)cc2)n1C | -22.2% | -27.6% | 4.45% | 0.1% | 16.1% | 15.1%
O=C1c2cc3c(cc2CC1Cc1ccc2c(c1)CCC2)CCC3 (configuration not stated) | -28.8% | -23.8% | -33.2% | -34% | -20.5% | -33.1%
N=C(N=C(N)N)N1CCOCC1 | 8.95% | 20.1% | 9.75% | 32.7% | 30.1% | -0.55%
C=CCCC12CCCC(=O)C1Sc1ccc3ccccc3c12 (configuration not stated) | 9.8% | -3.85% | 11.3% | 10.8% | 35.3% | 7.15%
CCCCCOC(=S)S.[Ag] | -5.65% | -15.2% | -1.55% | 13.2% | -16.2% | -8.4%
O=C1c2ccccc2-c2nc(-c3cccnc3)cc3c2c1nc1ccccc13 | 32.7% | 24.4% | 34.4% | 23% | 24.7% | 39%
CC(=O)NC(c1ccccc1)(c1ccccc1)c1ccccc1 | 12.1% | 8.15% | 14.8% | 5.2% | 31.1% | 19.5%
CCOP(=O)(O)C(c1ccccc1)c1ccccc1 | -2.45% | 7.5% | 3.5% | -10.7% | 5.3% | 6.85%
COc1ccc2c(c1)CCCN2 | -3.4% | -23% | -4.05% | -20.1% | -13.3% | 3.65%
OC1c2ccccc2-c2ccc(Cl)cc21 (configuration not stated) | 23.8% | 14.2% | -7.15% | -32.2% | 4.15% | 14.9%
O=C(NCCO)c1ccc(Cl)cc1 | -23.6% | -26.3% | -30.6% | 19.1% | -32.4% | -44.5%
